# According to PubChem BioAssay (NCATS):
# Records with an inconclusive call do not appear. A call without a number means that no potency is given here. The source made the active and inactive calls. Unless noted, the call rests on the fitted dose curve; in most records, active means well fitted curve in the direction sought with a large enough effect; inconclusive means small, poorly fitted or top-dose-only effect, or another doubt; inactive means no such curve, though single readings can be large; an effect the other way counts as inactive or inconclusive.
# What was measured:
# [1] = target: ATP-dependent 6-phosphofructokinase (Trypanosoma brucei brucei) (UniProt O15648); assay: qHTS Assay to Find Inhibitors of T. brucei phosphofructokinase: hit validation (AID 492961);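 further: luminescence reports ADP formed as PFK phosphorylates fructose-6-phosphate with ATP; series mostly up to about 51 µM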
# How it was run: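 Percent activity derived from corrected luminescence, normalized between 0x and 1x enzyme controls, then fitted to concentration-response curves. Conditions: 1.25 nM PFK, 0.1 mM ATP, 0.5 mM F6P, 45 min RT.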
# [2] = Validation screen for small molecules that induce genotoxicity in human embryonic kidney (HEK293T) cells expressing luciferase-tagged ELG1 (AID 493106)
# How it was run: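 Reporter-gene quantitative HTS in HEK293T cells carrying luciferase-tagged ELG1, whose level climbs under genotoxic stress. Compound exposure lasts 16 hr at 37 °C before luciferase detection.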
# [3] = target: Thyrotropin-releasing hormone receptor (Homo sapiens) (UniProt P34981); assay: qHTS for Small Molecule Agonists and Allosteric Enhancers of Human TRH Receptor: Validation Screen for Agonists (AID 493127;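 active means calcium activation more than 3 SD above the typical response in the agonist read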;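 further: intracellular calcium rise by fluo-8 fluorescence before TRH EC20 addition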); conditions: TRH receptor agonist cell assay; at 2 µM; stronger effect = higher value
# Thyrotropin-releasing hormone receptor (Homo sapiens), sequence (P34981 whole entry, looked up): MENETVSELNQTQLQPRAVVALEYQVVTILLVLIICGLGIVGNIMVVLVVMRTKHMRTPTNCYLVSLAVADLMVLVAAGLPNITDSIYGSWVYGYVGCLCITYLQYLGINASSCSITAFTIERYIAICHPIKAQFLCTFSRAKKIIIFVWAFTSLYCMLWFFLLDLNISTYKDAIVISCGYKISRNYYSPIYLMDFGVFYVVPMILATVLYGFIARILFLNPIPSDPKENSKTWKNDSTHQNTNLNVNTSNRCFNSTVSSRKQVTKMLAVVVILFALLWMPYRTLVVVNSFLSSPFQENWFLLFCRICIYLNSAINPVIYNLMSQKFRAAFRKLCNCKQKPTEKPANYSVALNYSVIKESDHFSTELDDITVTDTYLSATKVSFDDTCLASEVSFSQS
# How it was run: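 Gq-coupled calcium mobilization in TRHR cells after compound addition, monitored kinetically with fluo-8 dye on an FDSS reader.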
# [4] = Nrf2 qHTS screen for inhibitors: Validation (AID 493153; active means well fitted inhibition curve with a large enough effect in the main read-out, with a control signal flat, not every such curve was filed as active); conditions: Potency: luciferase luminescence; viability change: measured here: cytotoxicity max response
# How it was run: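 Dose-response validation uses reporter A549 cells with firefly luciferase under an antioxidant response element. Compounds stay on cells 18-24 h at 37°C, and luminescence indicates Nrf2-driven transcription.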
# [5] = qHTS for Inhibitors of Cell Surface uPA Generation: Validation Assay (AID 493164);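 further: RAW 264.7 macrophage cells exposed to compound for 18 h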
# How it was run: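 RAW 264.7, 4000 cells/well, o/n plating; cpd 7-pt 1:5 dilution 2.45 nM–38.3 uM final; 18 h, 37 C/5% CO2; ATP-Lite, 5 s luminescence exposure.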
# [6] = target: Galactokinase (Homo sapiens) (UniProt P51570); assay: qHTS Validation Assay for Inhibitors of Human Galactokinase (GALK) (AID 493189)
# Galactokinase (Homo sapiens), sequence (P51570 whole entry, looked up): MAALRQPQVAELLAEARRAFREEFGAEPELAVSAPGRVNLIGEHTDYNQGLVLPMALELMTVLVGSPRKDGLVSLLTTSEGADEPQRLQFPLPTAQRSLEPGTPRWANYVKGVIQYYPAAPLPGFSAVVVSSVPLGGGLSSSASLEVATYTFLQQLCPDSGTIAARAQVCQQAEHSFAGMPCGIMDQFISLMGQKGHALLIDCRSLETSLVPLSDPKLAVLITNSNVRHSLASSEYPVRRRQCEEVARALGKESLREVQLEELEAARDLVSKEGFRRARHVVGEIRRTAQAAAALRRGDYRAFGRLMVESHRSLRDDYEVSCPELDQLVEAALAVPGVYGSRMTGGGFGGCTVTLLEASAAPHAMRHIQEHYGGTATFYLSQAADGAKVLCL
# How it was run: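 GALK (5 nM) with 35 uM ATP and 100 uM galactose in HEPES pH 8.0 with MgCl2, NaCl, DTT and BSA. Reaction ran 1 h at room temperature. Residual ATP read by Kinase-Glo Plus luminescence.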
# [7] = Validation screen for small molecules that induce DNA re-replication in SW480 colon adenocarcinoma cells (AID 504364)
# How it was run: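 Cells are treated 48 hr with test compound, stained 40 min with Hoechst at 37 C, and scanned for nuclear fluorescence; compounds inducing re-replication increase nuclei with elevated intensity.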
# [8] = target: phosphoglycerate mutase (Leishmania major) (UniProt Q4Q090); assay: qHTS Validation Assay to Find Inhibitors of Phosphoglycerate Mutase (AID 504548);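 further: end-point luminescence from Kinase-GloPlus after the PGAM reaction; series mostly up to about 58 µM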
# phosphoglycerate mutase (Leishmania major), sequence (Q4Q090 1-553): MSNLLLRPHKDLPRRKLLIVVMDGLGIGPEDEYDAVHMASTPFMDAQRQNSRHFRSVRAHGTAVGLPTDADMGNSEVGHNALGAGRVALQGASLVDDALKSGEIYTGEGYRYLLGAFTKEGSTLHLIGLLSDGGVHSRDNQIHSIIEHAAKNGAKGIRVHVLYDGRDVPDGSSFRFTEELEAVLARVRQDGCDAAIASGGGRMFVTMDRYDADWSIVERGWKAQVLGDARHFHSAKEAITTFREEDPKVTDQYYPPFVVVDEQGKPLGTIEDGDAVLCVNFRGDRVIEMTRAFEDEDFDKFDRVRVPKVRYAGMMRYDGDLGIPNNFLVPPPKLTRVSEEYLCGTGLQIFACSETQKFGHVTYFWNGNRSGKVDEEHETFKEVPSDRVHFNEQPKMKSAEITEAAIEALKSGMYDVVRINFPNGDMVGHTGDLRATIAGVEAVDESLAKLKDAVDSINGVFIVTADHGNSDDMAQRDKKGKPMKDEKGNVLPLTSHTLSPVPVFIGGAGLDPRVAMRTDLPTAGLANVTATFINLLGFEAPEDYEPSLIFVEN
# How it was run: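 L. major PGAM (1.25nM final) was added to substrate buffer and pinned compound, incubated 45 minutes at room temperature, then Kinase-GloPlus added; luminescence read after 10 minutes. Buffer: 100 mM TEA pH 7.6, 5 mM MgCl2, 0.01% Tween-20.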
# [9] = target: Ubiquitin carboxyl-terminal hydrolase 1 (Homo sapiens) (UniProt O94782); assay: Inhibitors of USP1/UAF1: Pilot qHTS (AID 504865); further: nearly all actives have a fitted effect of over 35% in size; further: potency means the concentration at half of the fitted maximal effect
# Ubiquitin carboxyl-terminal hydrolase 1 (Homo sapiens), sequence (O94782 whole entry, looked up): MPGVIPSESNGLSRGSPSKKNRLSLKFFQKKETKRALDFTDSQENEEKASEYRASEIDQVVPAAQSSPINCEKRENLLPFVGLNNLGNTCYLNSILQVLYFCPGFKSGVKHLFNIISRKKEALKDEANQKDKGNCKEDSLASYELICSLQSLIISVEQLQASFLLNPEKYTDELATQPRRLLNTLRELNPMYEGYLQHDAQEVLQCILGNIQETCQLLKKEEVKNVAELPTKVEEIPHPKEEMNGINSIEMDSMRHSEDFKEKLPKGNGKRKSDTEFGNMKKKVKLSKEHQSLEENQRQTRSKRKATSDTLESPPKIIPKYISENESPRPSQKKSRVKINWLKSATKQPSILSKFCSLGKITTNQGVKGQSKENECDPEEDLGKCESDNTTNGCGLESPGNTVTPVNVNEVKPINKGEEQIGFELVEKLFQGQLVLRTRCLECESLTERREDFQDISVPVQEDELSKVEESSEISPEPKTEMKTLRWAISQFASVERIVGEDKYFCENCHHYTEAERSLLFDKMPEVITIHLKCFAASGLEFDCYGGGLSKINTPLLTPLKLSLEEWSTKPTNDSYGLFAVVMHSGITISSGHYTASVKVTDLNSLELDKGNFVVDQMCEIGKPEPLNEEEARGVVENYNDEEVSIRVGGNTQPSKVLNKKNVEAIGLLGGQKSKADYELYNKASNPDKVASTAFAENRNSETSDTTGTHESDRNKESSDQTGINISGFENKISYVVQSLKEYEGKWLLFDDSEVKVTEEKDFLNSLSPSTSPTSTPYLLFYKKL
# How it was run: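 USP1/UAF1 complex at 1 nM preincubated 15 min at room temperature with compound, then Ub-Rho substrate added at 150 nM final. Fluorescence (480/540 nm) read kinetically in 50 mM HEPES pH 7.8, 0.5 mM EDTA, 1 mM TCEP, 0.1 mg/ml BSA, 0.01% Tween-20.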
# [10] = qHTS for Inhibitors of ATXN expression: Validation (AID 588378); further: series mostly up to about 57 µM; nearly all actives have a fitted effect of over 75% in size
# How it was run: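 HEK293 cells carrying ATXN2-firefly luciferase reporter, treated with compound 24 h at 37 °C. Viability read first by CellTiter-Fluor (405/525 nm), then reporter expression by Bright-Glo luminescence; controls were a known ATXN2 expression inhibitor and a luciferase inhibitor.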
# [11] = target: ATPase family AAA domain-containing protein 5 (Homo sapiens) (UniProt Q96QE3); assay: Validation screen for small molecules that inhibit ELG1-dependent DNA repair in human embryonic kidney (HEK293T) cells expressing luciferase-tagged ELG1 (AID 493107); further: nearly all actives have a fitted effect of over 70% in size; further: potency means the concentration at half of the fitted maximal effect
# ATPase family AAA domain-containing protein 5 (Homo sapiens), sequence (Q96QE3 whole entry, looked up, the tested form may be a part): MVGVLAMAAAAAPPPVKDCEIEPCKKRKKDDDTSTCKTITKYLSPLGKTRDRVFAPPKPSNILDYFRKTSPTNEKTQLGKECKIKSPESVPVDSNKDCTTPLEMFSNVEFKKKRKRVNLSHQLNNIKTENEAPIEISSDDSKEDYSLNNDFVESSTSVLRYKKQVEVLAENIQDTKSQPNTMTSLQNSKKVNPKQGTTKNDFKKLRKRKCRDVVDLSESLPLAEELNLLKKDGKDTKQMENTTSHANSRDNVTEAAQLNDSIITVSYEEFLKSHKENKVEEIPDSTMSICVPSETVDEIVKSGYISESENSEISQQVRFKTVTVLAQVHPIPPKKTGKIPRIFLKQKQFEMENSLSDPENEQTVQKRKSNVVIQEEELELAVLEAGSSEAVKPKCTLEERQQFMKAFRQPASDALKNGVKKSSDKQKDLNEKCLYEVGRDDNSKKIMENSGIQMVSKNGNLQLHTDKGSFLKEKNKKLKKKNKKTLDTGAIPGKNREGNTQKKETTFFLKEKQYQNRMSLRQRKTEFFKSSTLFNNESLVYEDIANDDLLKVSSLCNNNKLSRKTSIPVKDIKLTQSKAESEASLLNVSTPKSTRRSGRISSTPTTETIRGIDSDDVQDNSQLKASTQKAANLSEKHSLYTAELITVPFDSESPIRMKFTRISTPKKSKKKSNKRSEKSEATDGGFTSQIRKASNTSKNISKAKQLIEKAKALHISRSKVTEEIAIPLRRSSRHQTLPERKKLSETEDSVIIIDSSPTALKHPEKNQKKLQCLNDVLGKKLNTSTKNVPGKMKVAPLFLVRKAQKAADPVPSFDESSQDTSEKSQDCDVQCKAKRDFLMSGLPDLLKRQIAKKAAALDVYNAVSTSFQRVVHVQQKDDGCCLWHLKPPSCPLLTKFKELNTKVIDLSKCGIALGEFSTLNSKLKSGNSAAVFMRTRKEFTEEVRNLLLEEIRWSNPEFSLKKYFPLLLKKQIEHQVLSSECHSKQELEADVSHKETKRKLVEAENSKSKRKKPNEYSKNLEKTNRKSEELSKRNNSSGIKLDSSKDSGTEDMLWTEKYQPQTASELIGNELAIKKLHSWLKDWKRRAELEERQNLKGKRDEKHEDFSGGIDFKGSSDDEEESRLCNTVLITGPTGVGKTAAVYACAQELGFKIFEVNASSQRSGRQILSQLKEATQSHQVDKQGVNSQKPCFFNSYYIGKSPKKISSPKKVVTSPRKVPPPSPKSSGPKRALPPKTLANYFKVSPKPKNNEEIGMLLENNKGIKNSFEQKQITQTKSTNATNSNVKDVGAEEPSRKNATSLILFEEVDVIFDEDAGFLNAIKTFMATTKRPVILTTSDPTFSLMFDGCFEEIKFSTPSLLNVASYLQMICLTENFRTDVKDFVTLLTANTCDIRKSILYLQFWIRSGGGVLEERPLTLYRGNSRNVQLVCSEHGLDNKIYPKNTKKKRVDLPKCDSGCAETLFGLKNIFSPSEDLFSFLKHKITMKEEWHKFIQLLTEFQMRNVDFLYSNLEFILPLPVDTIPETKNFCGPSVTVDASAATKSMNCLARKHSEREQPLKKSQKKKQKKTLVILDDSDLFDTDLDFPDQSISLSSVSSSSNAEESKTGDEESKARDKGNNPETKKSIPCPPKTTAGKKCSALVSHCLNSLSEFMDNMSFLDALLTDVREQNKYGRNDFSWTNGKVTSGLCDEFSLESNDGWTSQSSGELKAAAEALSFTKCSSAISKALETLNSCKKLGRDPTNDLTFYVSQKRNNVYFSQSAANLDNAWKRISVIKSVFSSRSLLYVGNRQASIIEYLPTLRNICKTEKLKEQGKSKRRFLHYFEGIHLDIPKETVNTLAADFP
# How it was run: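 Quantitative HTS in HEK293T cells carrying luciferase-tagged ELG1, stimulated with 5-fluorouridine alongside compound for 16 hr. Loss of luciferase signal marks inhibition of ELG1 response.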
# [12] = target: Peptidyl-prolyl cis-trans isomerase NIMA-interacting 1 (Homo sapiens) (UniProt Q13526); assay: qHTS Validation Assay to Find Inhibitors of Pin1 (AID 504536; active means well fitted inhibition curve with a large enough effect in the polarisation, with a control signal flat, not every such curve was filed as active; the % refers to the polarisation)
# Peptidyl-prolyl cis-trans isomerase NIMA-interacting 1 (Homo sapiens), sequence (Q13526 whole entry, looked up): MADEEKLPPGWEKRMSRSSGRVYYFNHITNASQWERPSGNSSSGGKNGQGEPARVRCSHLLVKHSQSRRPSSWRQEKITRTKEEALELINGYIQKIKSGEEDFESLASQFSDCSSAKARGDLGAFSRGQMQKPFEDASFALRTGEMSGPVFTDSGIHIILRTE
# How it was run: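 Fluorescence polarization competition: compounds (titration) displace HiFluor-488-labeled Pin1-1b peptide from Pin1 (0.3 uM final) in pH 7.5 HEPES buffer with DTT, 10 min at room temperature; %Activity normalized to no-enzyme wells, curves fitted.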
# [13] = qHTS for Inhibitors of ATXN expression: Validation of Cytotoxic Assay (AID 588349);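 further: cells exposed to compound for 72 hr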
# How it was run: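 HEK293, compound dose series, 72 hr / 37 degrees C; viability via CellTiter Glo (intracellular ATP).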
# [14] = target: DNA dC->dU-editing enzyme APOBEC-3G (Homo sapiens) (UniProt Q9HC16); assay: qHTS for inhibitors of Vif-A3G interactions: Validation (AID 588379)
# DNA dC->dU-editing enzyme APOBEC-3G (Homo sapiens), sequence (Q9HC16 whole entry, looked up): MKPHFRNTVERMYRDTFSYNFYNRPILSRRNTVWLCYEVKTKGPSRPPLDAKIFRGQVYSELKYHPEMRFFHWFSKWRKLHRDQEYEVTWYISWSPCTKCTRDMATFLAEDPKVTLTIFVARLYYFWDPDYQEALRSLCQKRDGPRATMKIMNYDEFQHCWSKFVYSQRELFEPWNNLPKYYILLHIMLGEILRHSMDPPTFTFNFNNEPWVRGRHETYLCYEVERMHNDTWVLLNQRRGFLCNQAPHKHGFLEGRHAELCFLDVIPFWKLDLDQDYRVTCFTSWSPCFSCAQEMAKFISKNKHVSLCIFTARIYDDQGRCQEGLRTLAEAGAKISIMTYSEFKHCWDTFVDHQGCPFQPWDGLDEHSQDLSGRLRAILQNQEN
# How it was run: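 HeLa cells stably expressing Vif and A3G-eYFP, 700 cells/well, incubated overnight at 37 deg C, then exposed to compound overnight at 37 deg C. Inhibition of Vif-mediated degradation read as increased yellow fluorescence (Ex 488/Em 500-530) by laser-scanning cytometry.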
# [15] = target: Phosphoglycerate kinase, glycosomal (Trypanosoma brucei brucei) (UniProt P07378); assay: qHTS Validation Assay to Find Inhibitors of Phosphoglycerate Kinase (AID 504547)
# Phosphoglycerate kinase, glycosomal (Trypanosoma brucei brucei), sequence (P07378 whole entry, looked up): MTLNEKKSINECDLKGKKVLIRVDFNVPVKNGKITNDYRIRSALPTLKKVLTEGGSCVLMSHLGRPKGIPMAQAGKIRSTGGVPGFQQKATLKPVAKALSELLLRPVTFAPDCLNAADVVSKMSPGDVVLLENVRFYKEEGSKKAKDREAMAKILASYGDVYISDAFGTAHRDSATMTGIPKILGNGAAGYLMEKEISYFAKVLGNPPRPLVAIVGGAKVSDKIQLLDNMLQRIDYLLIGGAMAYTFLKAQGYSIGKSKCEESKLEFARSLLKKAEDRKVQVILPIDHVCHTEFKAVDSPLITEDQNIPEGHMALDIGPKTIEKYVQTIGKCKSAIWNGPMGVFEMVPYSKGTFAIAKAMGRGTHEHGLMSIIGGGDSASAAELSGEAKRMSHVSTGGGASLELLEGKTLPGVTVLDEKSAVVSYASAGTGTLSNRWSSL
# How it was run: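 Substrate/PGK mix plus compound; reaction started with GAPDH (100nM final) to form 1,3-BPG; 60 min RT; Kinase-Glo Plus 10 min; luminescence. TEA 100mM pH 7.6, MgCl2 5mM, Tween-20 0.01%.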
# [16] = target: Glucocorticoid receptor (Homo sapiens) (UniProt P04150); assay: qHTS assay for small molecule agonists of glucocorticoid receptor signaling (AID 588532; active means well fitted curve in the direction sought with a large enough effect in the signal ratio, with a control signal flat; the % refers to the signal ratio); conditions: HeLa MMTV-bla, beta-lactamase ratio, agonist, 18 h; stronger effect = higher value; percent of dexamethasone control, DMSO zero
# How it was run: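 Titration series, up to 92 uM, applied to GRE-bla HeLa cells for 18 h at 37 C. Detection by CCF4 FRET substrate after 2 h at RT.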
# [17] = target: Estrogen receptor (Homo sapiens) (UniProt P03372); assay: qHTS assay for small molecule antagonists of estrogen receptor alpha signaling (AID 588513; active means well fitted curve in the direction sought with a large enough effect in the signal ratio, with a control signal flat, not every such curve was filed as active; the % refers to the signal ratio; further: potency means the concentration at half of the fitted maximal effect)
# How it was run: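 ER-alpha-UAS-bla GripTite HEK 293 cells in 2% charcoal/dextran-treated FBS medium; compounds titrated (1:2, duplicate), then stimulated with 0.5 nM 17-beta-estradiol for 18 h at 37C. CCF4 beta-lactamase fluorescence; Hill-fit IC50 and efficacy.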
# [18] = target: Androgen receptor (Homo sapiens) (UniProt P10275); assay: qHTS assay for small molecule agonists of androgen receptor signaling (AID 588515; active means well fitted curve in the direction sought with a large enough effect in the signal ratio, with a control signal flat; the % refers to the signal ratio); conditions: AR-UAS-bla HEK293, beta-lactamase ratio, agonist 16 h; activation: stronger effect = higher value
# How it was run: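 EC50 and efficacy came from Hill fits of titrations (up to 92 uM) normalized to 30 nM R1881 as 100% and DMSO as 0%. Compound exposure was 16 h at 37 C on AR-UAS-bla HEK293 cells, with a 405/460/530 nm CCF4 fluorescence read.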
# [19] = target: Androgen receptor (Homo sapiens) (UniProt P10275); assay: qHTS assay for small molecule antagonists of androgen receptor signaling (AID 588516; active means well fitted curve in the direction sought with a large enough effect in the signal ratio, with a control signal flat, not every such curve was filed as active; the % refers to the signal ratio)
# How it was run: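 AR-UAS-bla GripTite HEK 293 cells (2000/well) treated with compound titrations plus 10 nM R1881 for 16 h at 37C. Beta-lactamase read by CCF4 FRET (460/530 nm); IC50 from Hill fits, normalized to R1881 and DMSO control wells.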
smiles,measurement,setting,value
CC(C)NCC(O)COc1ccc(COCCOC(C)C)cc1 (stereo not drawn),outcome,[1],inactive
same,Potency,[2],inactive
same,activation,[3],-0.25% (inactive)
same,Potency,[4],inactive
same,viability change,[4],3.25%
same,outcome,[5],inactive
same,outcome,[6],inactive
same,outcome,[7],inactive
same,outcome,[8],inactive
same,Potency,[9],inactive
same,outcome,[10],inactive
NCCc1ccc(O)c(O)c1,Potency,[2],inactive
same,Potency,[11],inactive
same,activation,[3],1% (inactive)
same,Potency,[4],inactive
same,viability change,[4],1.72%
same,outcome,[5],inactive
same,outcome,[6],inactive
same,outcome,[7],inactive
same,outcome,[12],inactive
same,Potency,[9],inactive
CCOC(=O)N1CCC(=C2c3ccc(Cl)cc3CCc3cccnc32)CC1,Potency,[2],inactive
same,activation,[3],-10.4% (inactive)
same,outcome,[5],inactive
same,outcome,[6],inactive
same,outcome,[8],inactive
same,Potency,[13],inactive
same,outcome,[10],inactive
same,outcome,[14],inactive
N=c1nc(N2CCCCC2)cc(N)n1O,Potency,[2],inactive
same,Potency,[11],inactive
same,activation,[3],0% (inactive)
same,Potency,[4],inactive
same,viability change,[4],-11.3%
same,outcome,[5],inactive
same,outcome,[6],inactive
same,outcome,[7],inactive
same,outcome,[8],inactive
same,Potency,[9],inactive
same,outcome,[10],inactive
same,outcome,[14],inactive
Cc1ccc2c(c1)C(=O)[C@@]1(O)CCN(c3ccccc3)C1=N2,Potency,[9],inactive
same,outcome,[14],inactive
Oc1ccc(C2CNCCc3c2cc(O)c(O)c3Cl)cc1 (stereo not drawn),Potency,[2],inactive
same,Potency,[11],inactive
same,Potency,[4],inactive
same,viability change,[4],0.62%
same,outcome,[5],inactive
same,outcome,[6],inactive
same,outcome,[7],inactive
same,outcome,[15],inactive
same,outcome,[8],inactive
same,Potency,[9],inactive
same,outcome,[10],inactive
CCOC(=O)C1=C[C@]2(CC)CCCN3CCc4c(n1c1ccccc41)[C@@H]32,Potency,[2],inactive
same,activation,[3],0.0625% (inactive)
same,Potency,[4],inactive
same,viability change,[4],-5.34%
same,outcome,[5],inactive
same,outcome,[6],inactive
same,outcome,[7],inactive
same,outcome,[12],inactive
same,outcome,[8],inactive
same,outcome,[10],inactive
NC[C@H](O)c1ccc(O)c(O)c1,Potency,[2],inactive
same,Potency,[11],inactive
same,Potency,[4],inactive
same,viability change,[4],3.52%
same,outcome,[5],inactive
same,outcome,[6],inactive
same,outcome,[7],inactive
same,outcome,[8],inactive
same,Potency,[9],inactive
same,outcome,[10],inactive
same,activation,[16],-3.45% (inactive)
CCN(CC)CCCC(C)Nc1ccnc2cc(Cl)ccc12 (stereo not drawn),Potency,[2],inactive
same,Potency,[11],inactive
same,activation,[3],0.875% (inactive)
same,Potency,[4],inactive
same,viability change,[4],-17.9%
same,outcome,[5],inactive
same,outcome,[7],inactive
same,outcome,[15],inactive
same,outcome,[8],inactive
same,Potency,[9],inactive
Nc1nc2ccc(OC(F)(F)F)cc2s1,Potency,[4],inactive
same,viability change,[4],-4.99%
same,outcome,[5],inactive
same,outcome,[6],inactive
same,outcome,[7],inactive
same,outcome,[12],inactive
same,outcome,[8],inactive
same,Potency,[9],inactive
same,outcome,[10],inactive
same,outcome,[14],inactive
CC(C)(Sc1ccc(CCN(CCCCC2CCCCC2)C(=O)NC2CCCCC2)cc1)C(=O)O,Potency,[2],inactive
same,Potency,[11],inactive
same,activation,[3],1.5% (inactive)
same,outcome,[5],inactive
same,outcome,[6],inactive
same,outcome,[7],inactive
same,outcome,[15],inactive
same,outcome,[8],inactive
same,Potency,[9],44.7 µM (active)
same,outcome,[10],inactive
same,outcome,[14],inactive
same,Potency,[17],15.8 µM [inhibitor] (active)
same,activation,[18],-10.8% (inactive)
same,outcome,[19],inactive
O=C1CCc2cc(OCCCCc3nnnn3C3CCCCC3)ccc2N1,Potency,[2],inactive
same,Potency,[11],inactive
same,activation,[3],3.38% (inactive)
same,outcome,[5],inactive
same,outcome,[6],inactive
same,outcome,[7],inactive
same,outcome,[8],inactive
same,Potency,[9],inactive
same,outcome,[10],inactive
same,outcome,[14],inactive
O=C(Nc1nc2ccccc2n1CCN1CCOCC1)c1cccc([N+](=O)[O-])c1,Potency,[2],inactive
same,Potency,[11],8.2 µM (active)
same,outcome,[5],inactive
same,outcome,[8],inactive
same,Potency,[9],inactive
same,outcome,[10],inactive
C1COC(NC(C2CC2)C2CC2)=N1,Potency,[2],inactive
same,Potency,[11],inactive
same,activation,[3],-0.312% (inactive)
same,Potency,[4],inactive
same,viability change,[4],-3.72%
same,outcome,[5],inactive
same,outcome,[6],inactive
same,outcome,[7],inactive
same,outcome,[8],inactive
same,Potency,[9],inactive
same,outcome,[10],inactive
same,outcome,[14],inactive
Nc1ncnc2nc(-c3ccc(N4CCOCC4)nc3)cc(-c3cccc(Br)c3)c12,Potency,[2],inactive
same,Potency,[11],4.11 µM (active)
same,outcome,[5],inactive
same,outcome,[15],inactive
same,outcome,[8],inactive
same,outcome,[10],inactive
